Where “and” joins values, the source holds several entries; their conditions need not be identical. Equal entries are not always repeated. Inconclusive results are not listed. Calls of active or inactive are those of the source. Unless noted, the call rests on the fitted dose curve; in most records, active means well fitted curve in the direction sought with a large enough effect; inconclusive means small, poorly fitted or top-dose-only effect, or another doubt; inactive means no such curve, though single readings can be large; an effect the other way counts as inactive or inconclusive.
How the values were obtained:
[1] = molecular target: Cytochrome P450 1A2 (Homo sapiens) (UniProt P05177); test: p450-cyp1a2 (AID 410; calls by dose curve; further: potency means the concentration at half of the fitted maximal effect;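 on activity change, negative = inhibition: -100% = full effect of reference inhibitor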)
Procedure, shortened: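 20nM CYP1A2, 100uM Luciferin-ME (=Km), 100mM KPO4; cpd 10 min RT; +NADPH regen, 60 min RT; stop/detect 20 min; luminescence. Normalized to furafylline 57 uM = full inhibition.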

[2] = molecular target: Glucocorticoid receptor (Homo sapiens) (UniProt P04150); test: GR-GFP Redistribution (AID 450;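 active means compounds whose dose series gives a full or clear partial fitted curve of increased nuclear translocation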; further: potency means the concentration at half of the fitted maximal effect); conditions: U2OS GR-GFP nuclear translocation, laser cytometry, 2 h
[3] = molecular target: Ubiquitin carboxyl-terminal hydrolase 1 (Homo sapiens) (UniProt O94782); test: Inhibitors of USP1/UAF1: Pilot qHTS (AID 504865);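 further: rhodamine fluorescence freed from ubiquitin-rhodamine substrate followed over time; top concentration of the series differs between compounds; on the % scale 0 is the no-effect control and ±100 the full control effect; nearly all actives have a fitted effect of over 35% in size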
Procedure, shortened: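 1nM USP1/UAF1 + cpd, 15 min RT; start w/ Ub-Rho 150nM final; kinetic FL 480/540 nm, 6 reads q60 s. Buffer 50mM HEPES pH 7.8, 0.5mM EDTA, 1mM TCEP, 0.01% Tween-20, 0.1 mg/ml BSA.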

[4] = molecular target: DNA dC->dU-editing enzyme APOBEC-3G (Homo sapiens) (UniProt Q9HC16); test: qHTS for inhibitors of Vif-A3G interactions: Validation (AID 588379); further: 0% is about no effect
Procedure, shortened: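 Yellow fluorescence (Ex 488, Em 500-530) of Vif-coexpressing HeLa A3G-eYFP cells, scanned by Acumen cytometer, reports blocked A3G degradation. Cells plated at 700/well overnight at 37 deg C before compound addition, then a further overnight compound incubation at 37 deg C.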

[5] = tested on: Zika virus NS2B-NS3 protease; test: Primary screen GU AMC qHTS for Zika virus inhibitors (AID 1347154);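 further: 0% = no-inhibitor control and -100% = no-enzyme control; nearly all actives have a fitted effect of over 70% in size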
Procedure, shortened: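 Unlinked Zika NS2B hydrophilic domain/NS3 protease domain noncovalent complex (25 nM final) in 10 mM Tris-HCl pH 8.0, 0.01% Tween 20, with AMC peptide substrate. Fluorescence (ex 340, em 450 nm) change over 15 min, room temperature; percent inhibition fitted to 4-parameter Hill equation.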

[6] = Primary qHTS for small molecule stabilizers of the endoplasmic reticulum resident proteome: Secreted ER Calcium Modulated Protein (SERCaMP) assay (AID 1508630); further: on the % scale 0 is the no-effect control and ±100 the full control effect
Procedure, shortened: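 The SH-SY5Y reporter protocol was run at 3 concentrations up to 38.3 uM (primary) or 11 concentrations (follow-up): 16 h compound, 100 nM thapsigargin for 4 h, then extracellular luciferase luminescence.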

[7] = molecular target: Glucocorticoid receptor (Homo sapiens) (UniProt P04150); test: GR-EFC Redistribution (AID 451; calls by dose curve; further: potency means the concentration at half of the fitted maximal effect); conditions: CHO-K1 GR-EFC translocation, beta-gal luminescence, 2 h
Procedure, shortened: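 CHO-K1 cells stably expressing nuclear-localized β-gal enzyme acceptor and GR fused C-terminally to the enzyme donor fragment; ligand-driven nuclear translocation restores β-gal by complementation. Compounds titrated up to 46 uM final, 2 h at 37 °C; luminescence read.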

[8] = molecular target: Mitogen-activated protein kinase 10 (Mus musculus) (UniProt Q61831); test: JNK3 AlphaScreen Assay (AID 530; active means well fitted curve in either direction with a large enough effect, not every such curve was filed as active;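 further: kinase came from lysate of stimulated human HepG2 cells; signal reports phosphorylation of biotinylated GST-cJun 1-79 at Ser73 with 10 µM ATP; on the % scale 0 is the no-effect control and ±100 the full control effect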)
Procedure, shortened: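 Biotinylated GST-cJun(1-79) served as substrate for JNK3 in HepG2 lysates stimulated with IL-1beta and TNF-alpha. ATP was 10 uM final, pH 7.6. Ser73 phosphorylation was quantified by AlphaScreen (680 nm excitation).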

[9] = molecular target: 3',5'-cyclic-AMP phosphodiesterase 4B (Homo sapiens) (UniProt Q07343); test: qHTS Assay for Inhibitors of PDE-IV (AID 607; active means well fitted activation curve with a large enough effect in the main read-out, with a control signal flat, not every such curve was filed as active; further: % of control where 0% means no effect)
Procedure, shortened: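 Live HEK293 cells with a modified cyclic nucleotide-gated (CNG) channel report intracellular cAMP via membrane-potential dye fluorescence (ex 535/em 590 nm). Endogenous PDE-IV was targeted. Compounds were tested at up to 22.9 uM final; RO 20-1724 100 uM served as control.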

[10] = AP1 Signaling Pathway (AID 357; active means well fitted curve in either direction with a large enough effect, not every such curve was filed as active;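 further: ME-180 reporter cells stimulated with EGF at its EC50 level; on the % scale 0 is the no-effect control and ±100 the full control effect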)
Procedure, shortened: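 Read-out was the 460nm/530nm emission ratio (excitation 405nm) after CCF4 loading for 2.5 hours at room temperature. Cells carried an AP-1-driven beta-lactamase reporter, were stimulated with EC50 EGF plus compound for 5 hours, and AC50 values came from titrations.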

[11] = NFAT Signaling Pathway (AID 444; active means well fitted curve in either direction with a large enough effect, not every such curve was filed as active;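 further: carbachol stimulus at about its EC50 of 1 µM final; on the % scale 0 is the no-effect control and ±100 the full control effect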); conditions: Jurkat NFAT-bla M1, carbachol, beta-lactamase ratio, 5 h
Procedure, shortened: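 Jurkat cells carrying an NFAT-driven β-lactamase reporter and co-transfected muscarinic M1 receptor were treated with compound plus carbachol (1 uM final, an EC50 level) for 5 h at 37 °C. CCF4 loading followed for 1 h at RT; 460/530 nm ratio gave %activity.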

[12] = molecular target: Cytochrome P450 2D6 (Homo sapiens) (UniProt P10635); test: qHTS Assay for Inhibitors and Substrates of Cytochrome P450 2D6 (AID 891); further: nearly all actives have a fitted effect of over 60% in size; further: potency means the concentration at half of the fitted maximal effect
Procedure, shortened: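 Luminescent read-out of luciferin formed by 5 nM human CYP2D6 demethylating 30 uM Luciferin-ME EGE (Km level) over 60 min at room temperature after NADPH regeneration addition. Data normalized to full inhibition by 1.43 uM quinidine.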

[13] = molecular target: Cytochrome P450 2C19 (Homo sapiens) (UniProt P33261); test: qHTS Assay for Inhibitors and Substrates of Cytochrome P450 2C19 (AID 899); further: on the % scale 0 is the no-effect control and ±100 the full control effect; nearly all actives have a fitted effect of over 60% in size
Procedure, shortened: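 In 50mM KPO4, the reaction held 5nM enzyme and KM-level (10uM) Luciferin-H EGE; it ran 60 min at 37C after NADPH regeneration and a 10 min compound preincubation. Luminescence values were scaled to 57uM ketoconazole as complete inhibition.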

[14] = molecular target: Pyruvate kinase (Leishmania mexicana) (UniProt Q27686); test: qHTS Validation Assay for Inhibitors of Leishmania Mexicana Pyruvate Kinase (AID 945);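 further: 0% = DMSO only neutral control wells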
Procedure, shortened: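 An endpoint luciferase assay: 0.2 nM LmPYK E451W turns over 0.5 mM PEP with 0.1 mM ADP for 1 h at room temperature, pH 7.2, before PKLight addition. Values are normalized to DMSO-only wells.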

[15] = molecular target: Pyruvate kinase PKM (Homo sapiens) (UniProt P14618); test: qHTS Assay for Activators of Human Muscle Pyruvate Kinase (AID 954; active means well fitted curve in the direction sought with a large enough effect, not every such curve was filed as active;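 further: 0% = uninhibited enzyme and -100% = no enzyme or full thiadiazolimine inhibition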)
Procedure, shortened: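 Screening used highly purified human pyruvate kinase M2 under submaximal activity, with PEP at its Km and ADP below Km. After an hour at room temperature, ATP was read by luciferase luminescence.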

[16] = molecular target: Alpha-galactosidase (Coffea arabica) (UniProt Q42656); test: Counterscreen for Glucocerebrosidase Inhibitors: qHTS Assay for Coffee Bean alpha-Galactosidase at pH 4.5 (AID 957);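 further: plate controls were enzyme alone for no effect and no enzyme for full effect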
Procedure, shortened: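 Fluorogenic read-out: 4-methylumbelliferone at Ex 365/Em 440 nm after NaOH/glycine stop (pH 10). Enzyme 2 nM, 4-MU-alpha-galactoside 80 uM, citrate buffer pH 4.5, 20 min RT; normalized to no-enzyme and enzyme controls.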

[17] = molecular target: Alpha-galactosidase A (Homo sapiens) (UniProt P06280); test: Counterscreen for Glucocerebrosidase Inhibitors: qHTS Assay for Human alpha-Galactosidase at pH 4.5 (AID 992); further: 0% is about no effect
Procedure, shortened: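 Each compound is preincubated briefly with 2 nM enzyme before substrate addition (80 uM); plates then sit 20 min at ambient temperature, are quenched with 1M NaOH/1M glycine, and read fluorometrically.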

[18] = molecular target: alpha-glucosidase (Oryza sativa, rice) (UniProt Q653V4); test: Counterscreen for Glucocerebrosidase Inhibitors: qHTS Assay for Rice alpha-Glucosidase at pH 5.0 (AID 997);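 further: 0% = full activity with enzyme and -100% = basal without enzyme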
Procedure, shortened: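 Endpoint fluorogenic assay at pH 5.0: compounds (0.7 nM to 77 uM) titrated against 4 nM rice enzyme and 400 uM 4-MU-alpha-glucoside for 20 min at room temperature; NaOH/glycine stop, read ex 365/em 440 nm, Hill-fitted AC50.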

[19] = molecular target: Alpha-galactosidase (Coffea arabica) (UniProt Q42656); test: Counterscreen for Glucocerebrosidase Inhibitors: qHTS Assay for Coffee Bean alpha-Galactosidase at pH 5.9 (AID 998);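 further: plate controls were uninhibited enzyme for no effect and no-enzyme basal signal for full effect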
Procedure, shortened: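 In 50 mM citric acid pH 5.9 with 0.005% Tween-20, coffee bean enzyme hydrolyses 80 uM 4-MU alpha-D-galactopyranoside over 20 min at RT. Activity is normalized to controls; AC50 comes from Hill-modelled concentration-response data.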

Chain of DNA dC->dU-editing enzyme APOBEC-3G (Homo sapiens) (Q9HC16 whole entry, looked up): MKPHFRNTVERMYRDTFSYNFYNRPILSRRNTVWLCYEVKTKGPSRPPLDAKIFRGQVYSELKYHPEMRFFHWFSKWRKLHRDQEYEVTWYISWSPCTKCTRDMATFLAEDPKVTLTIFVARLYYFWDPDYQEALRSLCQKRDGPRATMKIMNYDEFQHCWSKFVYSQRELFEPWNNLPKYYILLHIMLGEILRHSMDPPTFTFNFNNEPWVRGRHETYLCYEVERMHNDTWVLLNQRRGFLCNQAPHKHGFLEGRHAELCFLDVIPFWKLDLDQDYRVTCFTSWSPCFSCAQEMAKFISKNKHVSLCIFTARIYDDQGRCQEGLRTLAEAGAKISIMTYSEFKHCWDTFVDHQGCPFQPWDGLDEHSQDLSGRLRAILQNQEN
Chain of Alpha-galactosidase (Coffea arabica) (Q42656 whole entry, looked up): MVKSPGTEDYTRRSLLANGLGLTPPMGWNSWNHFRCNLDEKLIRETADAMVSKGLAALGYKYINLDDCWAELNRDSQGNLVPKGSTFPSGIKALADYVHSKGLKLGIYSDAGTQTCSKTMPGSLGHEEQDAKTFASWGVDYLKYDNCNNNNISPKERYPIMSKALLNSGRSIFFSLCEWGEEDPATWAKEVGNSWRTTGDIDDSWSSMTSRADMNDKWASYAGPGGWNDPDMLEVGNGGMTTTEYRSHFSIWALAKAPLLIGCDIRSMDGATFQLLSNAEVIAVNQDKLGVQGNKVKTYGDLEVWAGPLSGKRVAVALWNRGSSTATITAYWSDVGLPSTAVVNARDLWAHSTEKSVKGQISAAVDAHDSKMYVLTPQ
Chain of Cytochrome P450 1A2 (Homo sapiens) (P05177 whole entry, looked up): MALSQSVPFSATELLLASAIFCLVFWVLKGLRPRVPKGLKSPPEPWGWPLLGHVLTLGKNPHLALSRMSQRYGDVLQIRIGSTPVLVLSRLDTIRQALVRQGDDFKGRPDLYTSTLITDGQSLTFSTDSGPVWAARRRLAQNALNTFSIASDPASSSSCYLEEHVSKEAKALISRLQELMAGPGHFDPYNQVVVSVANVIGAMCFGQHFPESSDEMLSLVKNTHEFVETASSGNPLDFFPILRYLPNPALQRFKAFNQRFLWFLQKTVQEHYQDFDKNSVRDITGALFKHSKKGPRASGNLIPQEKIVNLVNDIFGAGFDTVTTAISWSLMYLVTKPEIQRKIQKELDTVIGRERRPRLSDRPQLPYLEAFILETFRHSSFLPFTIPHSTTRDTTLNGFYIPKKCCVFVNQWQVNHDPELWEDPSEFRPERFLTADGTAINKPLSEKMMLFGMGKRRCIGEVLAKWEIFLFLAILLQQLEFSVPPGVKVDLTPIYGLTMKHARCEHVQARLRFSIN
Chain of Pyruvate kinase PKM (Homo sapiens) (P14618 whole entry, looked up): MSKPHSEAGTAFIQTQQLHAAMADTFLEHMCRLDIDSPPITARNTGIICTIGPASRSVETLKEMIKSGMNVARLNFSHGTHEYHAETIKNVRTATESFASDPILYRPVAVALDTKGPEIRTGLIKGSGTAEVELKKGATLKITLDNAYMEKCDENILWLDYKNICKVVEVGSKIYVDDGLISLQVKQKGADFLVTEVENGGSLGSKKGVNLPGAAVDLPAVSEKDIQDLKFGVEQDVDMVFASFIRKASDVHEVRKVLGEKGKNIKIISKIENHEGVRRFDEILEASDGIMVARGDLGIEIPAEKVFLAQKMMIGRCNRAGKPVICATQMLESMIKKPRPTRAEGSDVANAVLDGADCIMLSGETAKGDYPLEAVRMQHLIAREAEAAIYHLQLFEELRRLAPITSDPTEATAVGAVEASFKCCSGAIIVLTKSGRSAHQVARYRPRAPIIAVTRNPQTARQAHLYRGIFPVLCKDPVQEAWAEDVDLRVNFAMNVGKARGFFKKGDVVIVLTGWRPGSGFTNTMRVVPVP
Chain of Ubiquitin carboxyl-terminal hydrolase 1 (Homo sapiens) (O94782 whole entry, looked up): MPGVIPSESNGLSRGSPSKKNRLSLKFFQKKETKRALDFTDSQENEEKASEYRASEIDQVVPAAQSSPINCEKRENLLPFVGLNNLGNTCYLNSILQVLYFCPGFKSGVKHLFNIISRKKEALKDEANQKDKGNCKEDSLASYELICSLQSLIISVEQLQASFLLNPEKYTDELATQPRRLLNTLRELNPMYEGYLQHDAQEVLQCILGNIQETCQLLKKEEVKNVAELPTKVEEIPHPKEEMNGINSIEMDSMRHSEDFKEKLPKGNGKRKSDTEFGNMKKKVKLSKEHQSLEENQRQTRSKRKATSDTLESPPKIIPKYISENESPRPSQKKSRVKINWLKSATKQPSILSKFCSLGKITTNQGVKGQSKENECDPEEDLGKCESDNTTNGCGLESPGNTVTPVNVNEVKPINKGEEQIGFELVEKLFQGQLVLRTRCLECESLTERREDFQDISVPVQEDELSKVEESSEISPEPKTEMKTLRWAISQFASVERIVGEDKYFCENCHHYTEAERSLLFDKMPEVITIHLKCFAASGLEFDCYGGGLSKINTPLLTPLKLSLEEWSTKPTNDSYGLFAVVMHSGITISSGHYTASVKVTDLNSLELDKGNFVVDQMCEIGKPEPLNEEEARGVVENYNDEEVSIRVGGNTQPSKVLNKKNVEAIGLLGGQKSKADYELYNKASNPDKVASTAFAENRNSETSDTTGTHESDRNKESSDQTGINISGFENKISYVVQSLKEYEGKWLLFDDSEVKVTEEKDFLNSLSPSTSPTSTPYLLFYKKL
Chain of 3',5'-cyclic-AMP phosphodiesterase 4B (Homo sapiens) (Q07343 whole entry, looked up): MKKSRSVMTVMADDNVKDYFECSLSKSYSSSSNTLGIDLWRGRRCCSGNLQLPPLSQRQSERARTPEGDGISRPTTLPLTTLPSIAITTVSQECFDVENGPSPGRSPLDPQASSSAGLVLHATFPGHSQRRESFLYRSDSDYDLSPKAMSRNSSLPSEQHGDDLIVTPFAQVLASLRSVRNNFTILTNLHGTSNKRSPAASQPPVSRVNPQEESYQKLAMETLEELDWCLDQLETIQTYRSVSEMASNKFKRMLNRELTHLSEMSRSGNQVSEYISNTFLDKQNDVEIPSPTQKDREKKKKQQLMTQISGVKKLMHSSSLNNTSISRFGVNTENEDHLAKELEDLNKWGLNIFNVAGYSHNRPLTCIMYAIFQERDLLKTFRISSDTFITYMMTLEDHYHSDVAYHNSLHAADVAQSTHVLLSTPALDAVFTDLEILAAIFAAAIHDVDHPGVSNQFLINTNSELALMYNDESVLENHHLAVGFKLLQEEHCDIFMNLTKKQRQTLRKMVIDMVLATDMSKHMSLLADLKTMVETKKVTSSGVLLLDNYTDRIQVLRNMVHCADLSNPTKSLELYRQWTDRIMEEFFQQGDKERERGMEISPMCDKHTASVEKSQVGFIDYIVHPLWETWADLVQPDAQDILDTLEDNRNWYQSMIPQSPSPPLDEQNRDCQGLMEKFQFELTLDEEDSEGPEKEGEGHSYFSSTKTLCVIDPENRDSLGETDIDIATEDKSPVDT
Chain of Cytochrome P450 2D6 (Homo sapiens) (P10635 whole entry, looked up): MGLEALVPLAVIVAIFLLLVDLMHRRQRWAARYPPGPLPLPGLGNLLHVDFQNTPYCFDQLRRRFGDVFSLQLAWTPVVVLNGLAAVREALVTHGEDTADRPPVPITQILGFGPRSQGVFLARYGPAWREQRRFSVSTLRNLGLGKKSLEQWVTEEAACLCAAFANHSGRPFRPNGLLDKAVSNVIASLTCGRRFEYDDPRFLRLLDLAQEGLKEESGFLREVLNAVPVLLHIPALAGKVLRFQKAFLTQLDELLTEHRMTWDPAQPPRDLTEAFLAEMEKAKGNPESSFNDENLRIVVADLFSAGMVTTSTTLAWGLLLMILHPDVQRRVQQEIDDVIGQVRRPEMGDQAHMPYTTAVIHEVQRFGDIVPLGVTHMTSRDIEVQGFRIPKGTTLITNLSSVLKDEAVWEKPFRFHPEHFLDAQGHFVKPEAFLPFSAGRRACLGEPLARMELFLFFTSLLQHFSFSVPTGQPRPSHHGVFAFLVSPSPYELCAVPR
Chain of Alpha-galactosidase A (Homo sapiens) (P06280 whole entry, looked up): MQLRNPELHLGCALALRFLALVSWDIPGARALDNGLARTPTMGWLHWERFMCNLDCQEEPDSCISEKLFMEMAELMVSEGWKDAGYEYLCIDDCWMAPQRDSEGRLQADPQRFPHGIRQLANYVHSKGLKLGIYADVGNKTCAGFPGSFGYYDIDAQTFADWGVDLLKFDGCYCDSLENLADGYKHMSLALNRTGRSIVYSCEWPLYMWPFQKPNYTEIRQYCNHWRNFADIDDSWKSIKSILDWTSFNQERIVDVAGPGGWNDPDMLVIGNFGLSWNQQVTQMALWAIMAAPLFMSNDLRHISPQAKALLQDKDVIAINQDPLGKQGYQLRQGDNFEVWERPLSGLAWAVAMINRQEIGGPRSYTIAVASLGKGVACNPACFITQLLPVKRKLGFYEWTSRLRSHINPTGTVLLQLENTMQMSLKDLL
Chain of Pyruvate kinase (Leishmania mexicana) (Q27686 2-499 E452W): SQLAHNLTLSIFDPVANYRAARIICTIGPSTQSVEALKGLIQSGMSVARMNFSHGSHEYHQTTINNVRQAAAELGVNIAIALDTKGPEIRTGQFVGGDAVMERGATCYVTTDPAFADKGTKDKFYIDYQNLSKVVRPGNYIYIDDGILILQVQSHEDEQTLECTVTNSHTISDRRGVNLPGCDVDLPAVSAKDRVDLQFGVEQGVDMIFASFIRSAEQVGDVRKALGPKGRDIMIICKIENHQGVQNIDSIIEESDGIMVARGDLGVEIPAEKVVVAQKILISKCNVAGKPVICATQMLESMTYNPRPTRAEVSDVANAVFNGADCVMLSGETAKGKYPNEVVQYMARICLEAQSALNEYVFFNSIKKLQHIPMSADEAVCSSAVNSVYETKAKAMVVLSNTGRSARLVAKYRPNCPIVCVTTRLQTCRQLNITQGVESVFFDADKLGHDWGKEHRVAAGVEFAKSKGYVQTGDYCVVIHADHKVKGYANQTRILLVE

O=C1/C(=C\c2ccccc2)C[C@@]2(O)[C@H]3Cc4ccc(O)c5c4[C@@]2(CCN3CC2CC2)[C@@H]1O5
inactive: Potency [2] > 46 µM | Potency [3] | Potency [4] | Potency [5] | Potency [6]
active: Potency [1] 31.6 µM

NCCCP(=O)(O)CC1CCCCC1
inactive: Potency [2] > 46 µM | Potency [7] > 46 µM | outcome [8] | Potency [9] | Potency [3] | Potency [4] | Potency [5] | Potency [6]

CCOC(=O)c1cc2c(cn1)[nH]c1ccccc12
inactive: outcome [10] | activity change, negative = inhibition ([11]; at 17.2 µM (top of the series)) 26.1% | Potency [2] > 20.6 µM | Potency [5] | Potency [6]

CCCC(=O)OCC[N+](C)(C)C
inactive: outcome [10] | activity change, negative = inhibition ([11]; at 17.2 µM (top of the series)) 5.08% | Potency [2] > 20.6 µM | Potency [5] | Potency [6]

CCN1C[C@]2(COC(=O)c3ccccc3N3C(=O)C[C@H](C)C3=O)CC[C@H](OC)[C@@]34[C@@H]5C[C@H]6[C@H](OC)[C@H]5[C@](O)(C[C@@H]6OC)[C@@](O)([C@@H](OC)[C@@H]23)[C@@H]14
inactive: Potency [2] > 46 µM | Potency [7] > 46 µM | Potency [3] | Potency [4] | Potency [5] | Potency [6]

COc1ccc(CNC(=O)/C=C\c2ccc3[nH]cc(CCN(C)C)c3c2)cc1
inactive: outcome [10] | Potency [1] | activity change, negative = inhibition ([11]; at 38 µM (top of the series)) -13.5% | Potency [2] > 46 µM | outcome [8] | Potency [12] | Potency [13] | outcome [14] | outcome [15] | outcome [16] | outcome [17] | outcome [18] | outcome [19] | Potency [3] | Potency [4] | Potency [5] | Potency [6]

O=C(/C=C\c1ccc(Cl)cc1)N[C@@]12CCC(=O)[C@@H]3Oc4c(O)ccc5c4[C@@]31CCN(CC1CC1)[C@@H]2C5
active: Potency [2] 1.63 µM | Potency [12] 5.01 µM
inactive: Potency [7] > 46 µM | outcome [8] | Potency [3] | Potency [4] | Potency [5] | Potency [6]

CCOC(=O)c1ncn2c1[C@H]1CCCN1C(=O)c1cc(OC)ccc1-2
inactive: outcome [10] | Potency [1] | activity change, negative = inhibition ([11]; at 38 µM (top of the series)) 7.15% | Potency [2] > 46 µM | Potency [7] > 46 µM | outcome [8] | Potency [9] | Potency [12] | Potency [13] | outcome [14] | outcome [15] | outcome [16] | outcome [17] | outcome [18] | outcome [19] | Potency [3] | Potency [4] | Potency [5] | Potency [6]

CN1[C@@H]2CC[C@H]1CC(O[C@@H](c1ccccc1)c1ccc(Cl)cc1)C2 (some centres undefined)
active: activity change, negative = inhibition ([11]; at 38 µM (top of the series)) -69.3% | Potency [12] 1.26 µM and 1.58 µM
inactive: outcome [10] | Potency [1] | Potency [2] > 46 µM | Potency [7] > 46 µM | outcome [14] | outcome [15] | outcome [16] | outcome [17] | outcome [18] | outcome [19] | Potency [4] | Potency [5] | Potency [6]

— PubChem BioAssay (NCATS)
